Compound activity from PubChem BioAssay.
Shown are actives, neighbours in structure and some others; about 1.4% of the full set was active somewhere.
LYPLA2 counter – LYPLA2 (human) inhibition in PME1 counter-screen | O95372 | recombinant LYPLA2, FP-Rh probe fluorescence polarization | inhibition, % at 5.9 µM | hit rate 0.38% among 320,000 | AID 2177;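 active means inhibition above the screen-wide mean plus 3 SD, limit set per campaign, cut at about 26% in these data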
EBNA-1 inhibitor – blocks EBNA-1 binding to DNA; AID 1950; hit rate 0.34% among 300,000; inhibition, % at 14.8 µM; EBNA-1 DNA binding, fluorescence polarization; in the data active means inhibition above about 28%
LANA-H2B inh – blocks KSHV LANA binding to histone H2A/H2B. hit rate 0.6% among 320,000. Q9QR71. AID 2629. inhibition, % (concentration not given with the values). cell-free LANA-H2A/H2B peptide, fluorescence polarization; in the data active means inhibition mostly above about 10%, no sharp cut-off; inactive means mostly below about 6.7%
Target sequence (Q9QR71 whole entry, looked up): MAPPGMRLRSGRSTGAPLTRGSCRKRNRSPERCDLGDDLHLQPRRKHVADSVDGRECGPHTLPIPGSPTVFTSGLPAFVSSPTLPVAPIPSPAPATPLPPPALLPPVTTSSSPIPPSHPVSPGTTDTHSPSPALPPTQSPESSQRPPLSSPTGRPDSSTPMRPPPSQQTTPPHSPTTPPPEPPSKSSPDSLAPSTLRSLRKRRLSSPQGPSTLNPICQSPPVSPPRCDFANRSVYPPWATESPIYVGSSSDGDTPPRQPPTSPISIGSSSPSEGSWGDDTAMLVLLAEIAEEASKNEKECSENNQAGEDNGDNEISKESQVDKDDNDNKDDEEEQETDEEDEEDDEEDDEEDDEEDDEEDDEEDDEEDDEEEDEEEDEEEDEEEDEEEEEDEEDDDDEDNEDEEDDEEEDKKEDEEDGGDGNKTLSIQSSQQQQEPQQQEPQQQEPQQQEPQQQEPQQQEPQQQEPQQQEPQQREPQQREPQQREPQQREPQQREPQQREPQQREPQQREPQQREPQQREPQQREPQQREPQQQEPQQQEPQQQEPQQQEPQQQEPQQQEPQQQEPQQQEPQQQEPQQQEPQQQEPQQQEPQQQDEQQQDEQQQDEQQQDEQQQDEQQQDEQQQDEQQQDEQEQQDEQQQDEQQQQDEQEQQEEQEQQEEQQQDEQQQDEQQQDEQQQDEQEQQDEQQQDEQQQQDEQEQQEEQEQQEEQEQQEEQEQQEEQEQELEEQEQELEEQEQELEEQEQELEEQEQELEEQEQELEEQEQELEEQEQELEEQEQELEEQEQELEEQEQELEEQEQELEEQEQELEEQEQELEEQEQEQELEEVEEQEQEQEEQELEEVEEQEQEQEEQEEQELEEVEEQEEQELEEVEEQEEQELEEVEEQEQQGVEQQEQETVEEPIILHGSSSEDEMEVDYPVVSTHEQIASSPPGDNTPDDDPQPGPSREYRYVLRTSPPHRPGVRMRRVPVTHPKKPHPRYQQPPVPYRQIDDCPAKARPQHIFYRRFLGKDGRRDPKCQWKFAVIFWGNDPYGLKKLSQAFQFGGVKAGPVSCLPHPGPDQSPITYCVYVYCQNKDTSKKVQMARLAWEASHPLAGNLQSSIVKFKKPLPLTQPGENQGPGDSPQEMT
LYPLA1 counter – LYPLA1 (human) inhibition in PME1 counter-screen; inhibition, % at 5.9 µM; O75608; hit rate 0.16% among 320,000; recombinant LYPLA1, FP-Rh probe fluorescence polarization;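 active means inhibition above the mean of all tested compounds plus 3 SD, set per campaign, cut at about 14% in these data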;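 further: inhibitors block serine hydrolase probe labeling of LYPLA1 so polarization falls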
ZTA DNA inh – counter-screen for EBNA-1 inhibitors: inhibitors of Epstein-Barr virus ZTA; inhibition, % at 11 µM; AID 2234; P03206; hit rate 0.15% among 320,000; ZTA-DNA binding, fluorescence polarization; in the data active means inhibition above about 33%
Of the large screens only hits and unclear results are named; the others gave an inactive call; ! = repeats disagree.

CCN(C[C@H]1N[C@@](C)(C(=O)OC)[C@H]2C(=O)N(C)C(=O)[C@@H]12)C(=O)c1ccc(C)cc1	LANA-H2B inh 67 (no result: LYPLA2 counter, EBNA-1 inhibitor, LYPLA1 counter, ZTA DNA inh)
CN(Cc1ccccc1)C(=S)NC(=O)c1ccccc1	none
COC(=O)[C@]1(C)N[C@H](CN(C)C(=O)Nc2ccc(C)cc2)[C@@H]2C(=O)N(C)C(=O)[C@@H]21	LANA-H2B inh 160 (no result: LYPLA2 counter, EBNA-1 inhibitor, LYPLA1 counter, ZTA DNA inh)
Cc1ccc(C)n1-c1ccc(N2CCOCC2)cc1	none
CC1CCCCC1NC(=O)C1CCN(S(=O)(=O)N2CCOCC2)CC1 (stereo unspecified)	LANA-H2B inh 25.9
Cc1ccc(CCNS(=O)(=O)c2cc(Br)cnc2N)cc1	none
C#C[C@]1(O)CCC2C3CCC4=Cc5oncc5CC4(C)C3CCC21C (stereo partly specified)	LANA-H2B inh 13
Cc1cc(C)nc(Nc2n[nH]c(-c3ccccc3Br)n2)n1	LANA-H2B inh 18
Cc1cc(C(=O)CSc2nc3ccccc3n2CCC#N)c(C)n1Cc1cccs1	EBNA-1 inhibitor 34.1
Cc1cccc(NC(=O)CCC(=O)OCC(=O)c2ccc(Oc3ccc([N+](=O)[O-])cc3)cc2)c1	LYPLA2 counter 31.2
S=c1[nH]nc(-c2ccc(Cl)cc2Cl)n1-c1ccc(Cl)cc1	LANA-H2B inh 45.4
Cc1cccc(N(C(=O)CCC(=O)Nc2cc(C)on2)C(C(=O)NC2CCCC2)c2ccccc2)c1 (stereo unspecified)	none
CSc1nsc2nc(=O)c(/C=C3\C(C)=Nc4ccc(C)cc43)c(N)n12	none
O=C(CCN1CCN(Cc2ccccc2)CC1)NNC(=O)Nc1cccc([N+](=O)[O-])c1	LANA-H2B inh 16 (no result: LYPLA2 counter, EBNA-1 inhibitor, LYPLA1 counter, ZTA DNA inh)
CCC(/C=C1\Sc2ccc(OC)cc2N1CCO)=C\c1sc2ccc(OC)cc2[n+]1CCO	EBNA-1 inhibitor 45, ZTA DNA inh 84
Cc1cc(C(=O)CSc2nnnn2-c2ccc(Cl)cc2)c(C)n1CC1CCCO1 (stereo unspecified)	none
COc1cc(CNc2ccc(C)c(C)c2)cc(OC)c1OC	LANA-H2B inh 5.5
CCOC(=O)c1ccccc1NC(=O)COC(=O)CN1C(=O)C2CC=CCC2C1=O (stereo unspecified)	LANA-H2B inh 162
CC(Sc1ccc(S(=O)(=O)N2CCOCC2)cn1)C(=O)Nc1ccc(Cl)cc1Cl (stereo unspecified)	LANA-H2B inh 24 (no result: EBNA-1 inhibitor)
Cc1cc(NC(=O)CCC(=O)N(CC(=O)NC2CCCC2)c2ccccc2)no1	LANA-H2B inh 22
O=C(NN1C(=O)/C(=C/C=C/c2ccco2)SC1=S)c1ccccc1O	EBNA-1 inhibitor 37, ZTA DNA inh 49
CCOC(=O)N1CCN(C(=O)c2cc3cc(OC)c(OC)cc3[nH]2)CC1	none (no result: LYPLA2 counter, EBNA-1 inhibitor, LYPLA1 counter, ZTA DNA inh)
CCOC(=O)C1CCN(C(=O)c2ccc(N3CCOCC3)c([N+](=O)[O-])c2)CC1	LANA-H2B inh 21 (no result: EBNA-1 inhibitor)
Cc1ccc(-c2csc(NS(=O)(=O)c3cccc(F)c3)n2)o1	none (no result: LYPLA2 counter, EBNA-1 inhibitor, LYPLA1 counter, ZTA DNA inh)
Cc1cccc(C)c1NC(=O)CN(C)C(C)C(=O)NCC(=O)Nc1ccc(F)c(F)c1F (stereo unspecified)	LANA-H2B inh 187 (no result: EBNA-1 inhibitor)
O=S(=O)(Cc1ccccc1)N1CCNCC1	none
CC(C)(C)OC(=O)N[C@@H](Cc1ccccc1)c1nnc(SCC(N)=O)o1	none
Cc1ccc(S(=O)(=O)CCC(=O)OCC(=O)NC(C)c2ccccc2)cc1 (stereo unspecified)	LANA-H2B inh 183 (no result: EBNA-1 inhibitor)
COc1cccc(CNCCc2c[nH]c3ccccc23)c1OCc1ccc(F)cc1	none
Cc1ccc(CNC(=O)c2ccc(N3CCC4(CC3)CC(c3ccccc3)=NO4)c(NC(=O)c3ccc(Cl)c([N+](=O)[O-])c3)c2)cc1	none
O=C(O)c1cccc(NC(=S)NC(=O)c2ccc(-c3ccc(Cl)cc3)o2)c1	LYPLA2 counter 28
CN(C)CCCN1c2ccccc2Sc2ccc(Cl)cc21	LANA-H2B inh 2.8!
O=C(O)CC(C(=O)O)N1C(=O)/C(=C/C=C/c2ccco2)SC1=S (stereo unspecified)	EBNA-1 inhibitor 36, ZTA DNA inh 92
O=C(NC1CC1)c1ccc(-n2cccc2)cc1	LANA-H2B inh 99.4
O=C(NCC(=O)N(c1ccccc1)C(C(=O)NC1CCCC1)c1cccnc1)c1ccco1 (stereo unspecified)	none
COc1ccc(-c2cc(C(F)(F)F)n3nc(C(=O)Nc4cc(C)on4)cc3n2)cc1OC	none
O=C(COC(=O)c1ccc(CSc2ccc(Cl)cc2)cc1)Nc1ccccc1	EBNA-1 inhibitor 28.8
N#CC(CC(=O)c1ccc(F)cc1)c1ccc2c(c1)OCO2 (stereo unspecified)	none
Cc1ccc(S(=O)(=O)N2CCOCC2)cc1NC(=O)Cn1nc(C)c([N+](=O)[O-])c1C	none
Cc1ccc(C)n1-c1ccc(N(C)C)cc1	EBNA-1 inhibitor 108.7, ZTA DNA inh 180.5
c1ccc2c(c1)CCCN2Cc1nnc2n1CCCCC2	LANA-H2B inh 58.8
C[C@H](NC(=O)C1CC(=O)N(c2ccc3c(c2)OCCO3)C1)C(=O)N1CCCCC1 (stereo partly specified)	LANA-H2B inh 16
CCOC(=O)CN1CCc2c(C)nc3c(-c4ccc(OC)c(OC)c4)cnn3c21	none
C=CCN=C1S/C(=C\c2ccc(N(C)C)cc2)C(=O)N1CC=C	LANA-H2B inh 16
COc1cc(/C=N/NC(=O)CSc2ccccn2)ccc1O	none
COc1ccccc1C(=O)Nc1ccnn1C1CCN(CC2CC=CCC2)CC1 (stereo unspecified)	none
Nc1c([N+](=O)[O-])cnnc1-c1ccccc1	none (no result: LANA-H2B inh)
Cc1ccc(NC(=O)CN2C(=O)S/C(=C\c3ccc(C(=O)O)cc3)C2=O)cc1	none
CC(=O)c1ccc(N2CCN(S(=O)(=O)c3cn(C)cn3)CC2)cc1	LANA-H2B inh 8.8
CC(=O)Nc1ccc(NC2=C/C(=N/S(=O)(=O)c3cccs3)c3ccccc3C2=O)cc1	none
COc1ccc(CCNC(=O)C2CCC(C(C)(C)C)CC2)cc1OC (stereo unspecified)	LANA-H2B inh 58
O=C(c1ccc2c(c1)OCCO2)N1CCCC(CNS(=O)(=O)c2cccs2)C1 (stereo unspecified)	none
Cc1cc(C(=O)COC(=O)CCc2nc3ccccc3s2)c(C)n1C	LANA-H2B inh 12.5
Cc1cc(C(F)(F)F)c(C#N)c(SCC(=O)Nc2nc3ccccc3s2)n1	none
COCCN(C(=O)CSc1nnc(Nc2ccccc2F)s1)c1c(N)n(Cc2ccccc2)c(=O)[nH]c1=O	none
Cc1nc2ccsc2c(=O)n1-c1ccc(Cl)cc1	none
N#Cc1ccc(CC(C(=O)O)N2Cc3ccccc3C2=O)cc1 (stereo unspecified)	none
O=C(COC(=O)c1ccc(F)cc1F)Nc1ccc(Cl)cn1	LANA-H2B inh 25 (no result: EBNA-1 inhibitor)
CCc1ccc(CN2CCC(n3nccc3NC(=O)c3ccc4c(c3)OCO4)CC2)cc1	none
O=C(c1ccc(CN2CCc3ccccc3C2)cc1)N1CCN(c2ccccc2)CC1	none
CN(Cc1ccccc1F)C(=O)COc1ccc(C(=O)c2ccccc2)cc1	none
Cn1cc(CCNC(=O)CC2C(=O)NCCN2CC(c2ccccc2)c2ccccc2)cn1 (stereo unspecified)	none
CCOC(=O)c1ccc(-c2c(-c3ccccc3OC)sc3ccc(OC)cc23)cc1F	none (no result: LYPLA2 counter, EBNA-1 inhibitor, LYPLA1 counter, ZTA DNA inh)
